The structures appear in SMILES notation. Several values for one entry are separate records, joined by “and”; a condition that tells them apart may be missing. Equal entries are not always repeated. Results filed as inconclusive are left out. A call without a number means that no potency is given here. Activity calls are given as the source filed them. Calls follow the shape of the dose curve; as a rule, active = well fitted curve in the direction sought with a large enough effect in the repeat runs; inconclusive = weak or mixed curves; inactive = no such curve, though single readings can be large; an effect the other way counts as inactive or inconclusive.
Also: nearly all actives have a fitted effect of over 50% in size.
Potency is read from the fitted curve at half-maximal effect.

Sequence of Voltage-gated inwardly rectifying potassium channel KCNH2 (Homo sapiens) (Q12809 whole entry, looked up): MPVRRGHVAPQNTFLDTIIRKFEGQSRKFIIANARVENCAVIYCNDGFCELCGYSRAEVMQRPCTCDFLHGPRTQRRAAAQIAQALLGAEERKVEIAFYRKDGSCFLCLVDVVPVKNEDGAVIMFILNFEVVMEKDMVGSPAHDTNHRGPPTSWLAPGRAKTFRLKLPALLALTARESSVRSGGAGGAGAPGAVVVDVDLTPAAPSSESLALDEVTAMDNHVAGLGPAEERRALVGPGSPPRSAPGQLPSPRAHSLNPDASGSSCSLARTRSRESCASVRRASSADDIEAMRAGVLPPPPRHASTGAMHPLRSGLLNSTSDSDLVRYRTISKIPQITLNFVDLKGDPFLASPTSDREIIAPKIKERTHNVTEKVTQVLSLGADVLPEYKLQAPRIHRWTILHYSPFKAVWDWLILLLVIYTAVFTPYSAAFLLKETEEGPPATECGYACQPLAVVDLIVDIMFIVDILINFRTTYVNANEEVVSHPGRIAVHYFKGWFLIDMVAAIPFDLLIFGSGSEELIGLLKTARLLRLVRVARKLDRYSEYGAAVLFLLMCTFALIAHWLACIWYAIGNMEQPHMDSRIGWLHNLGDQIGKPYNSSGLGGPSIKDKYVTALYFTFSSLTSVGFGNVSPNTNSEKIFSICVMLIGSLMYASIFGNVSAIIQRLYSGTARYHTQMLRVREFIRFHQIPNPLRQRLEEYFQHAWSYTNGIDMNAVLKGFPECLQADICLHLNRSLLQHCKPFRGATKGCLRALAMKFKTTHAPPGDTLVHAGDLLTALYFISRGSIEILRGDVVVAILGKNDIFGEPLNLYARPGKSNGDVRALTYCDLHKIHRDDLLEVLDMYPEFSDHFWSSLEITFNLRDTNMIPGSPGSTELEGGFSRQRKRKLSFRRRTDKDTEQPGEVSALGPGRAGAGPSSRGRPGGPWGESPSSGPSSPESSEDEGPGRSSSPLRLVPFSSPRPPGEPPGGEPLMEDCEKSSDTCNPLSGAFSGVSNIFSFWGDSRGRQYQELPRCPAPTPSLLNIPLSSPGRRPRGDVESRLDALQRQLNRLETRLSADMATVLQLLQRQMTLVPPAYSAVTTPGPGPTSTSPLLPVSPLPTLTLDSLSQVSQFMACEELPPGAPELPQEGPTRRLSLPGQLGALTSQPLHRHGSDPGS
Sequence of Cytochrome P450 1A2 (Homo sapiens) (P05177 whole entry, looked up): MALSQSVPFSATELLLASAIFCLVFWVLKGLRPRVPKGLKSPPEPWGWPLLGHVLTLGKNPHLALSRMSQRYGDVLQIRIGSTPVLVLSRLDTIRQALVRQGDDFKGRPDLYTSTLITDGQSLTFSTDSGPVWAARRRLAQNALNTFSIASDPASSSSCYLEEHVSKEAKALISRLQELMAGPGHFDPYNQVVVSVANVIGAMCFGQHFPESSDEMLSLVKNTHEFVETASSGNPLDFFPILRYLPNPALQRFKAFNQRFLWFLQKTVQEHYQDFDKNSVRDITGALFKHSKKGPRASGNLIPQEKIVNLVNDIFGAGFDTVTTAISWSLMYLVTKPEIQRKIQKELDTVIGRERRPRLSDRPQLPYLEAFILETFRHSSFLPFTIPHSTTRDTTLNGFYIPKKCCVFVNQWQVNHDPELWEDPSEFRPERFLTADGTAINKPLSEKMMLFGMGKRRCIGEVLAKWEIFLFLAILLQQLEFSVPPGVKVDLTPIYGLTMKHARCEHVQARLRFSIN

The target of one experiment is Cytochrome P450 2C9 (Homo sapiens) (UniProt P11712). Kind of experiment: Cytochrome P450 Family 2 Subfamily C Member 9 (CYP2C9) small molecule antagonists: luciferase reporter qHTS assay (AID 1671198). The settings on record: P450-Glo CYP2C9 enzyme assay, luciferin luminescence; series mostly up to 115 µM. A digest of the protocol: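 CYP2C9 activity was measured with a P450-Glo proluciferin substrate. Enzyme–substrate mix was held with compound for 10 min at room temperature, then NADPH regeneration solution was added for 1 h at 37C. Luciferin product was read as luminescence.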
Sequence of Cytochrome P450 2C9 (Homo sapiens) (P11712 whole entry, looked up): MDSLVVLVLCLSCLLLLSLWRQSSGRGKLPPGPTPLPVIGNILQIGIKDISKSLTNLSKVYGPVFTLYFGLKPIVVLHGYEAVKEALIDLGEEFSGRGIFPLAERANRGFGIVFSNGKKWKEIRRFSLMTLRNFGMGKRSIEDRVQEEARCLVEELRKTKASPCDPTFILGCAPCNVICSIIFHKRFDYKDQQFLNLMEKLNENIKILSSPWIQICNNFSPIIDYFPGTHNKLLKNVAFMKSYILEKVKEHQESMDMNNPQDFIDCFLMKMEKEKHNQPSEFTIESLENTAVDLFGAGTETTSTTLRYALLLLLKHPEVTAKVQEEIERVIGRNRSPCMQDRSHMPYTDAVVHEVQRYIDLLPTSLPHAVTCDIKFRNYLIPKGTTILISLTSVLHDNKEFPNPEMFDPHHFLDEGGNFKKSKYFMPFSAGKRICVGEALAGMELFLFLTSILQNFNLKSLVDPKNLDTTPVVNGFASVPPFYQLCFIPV
Take `CC(O)(P(=O)(O)O)P(=O)(O)O`: the Potency entry was “inactive”.

With `CCOc1ccc(NC(C)=O)cc1`, the Potency entry was “inactive”.

As for `COc1cccc(O)c1O`, the Potency result is “inactive”.

Take `CCCCCCCC(=O)OCC(COC(=O)CCCCCCC)OC(=O)CCCCCCC`: the Potency entry was “inactive”.

In the case of `C=C1CC[C@H](O)C/C1=C\C=C1/CCC[C@]2(C)[C@@H]([C@H](C)CCCC(C)C)CC[C@@H]12`, the Potency is 25 µM (active).

Consider `COc1ccc2c(c1)c(CC(=O)O)c(C)n2C(=O)c1ccc(Cl)cc1`, for which the Potency is 22.6 µM (active) and 17.8 µM (active) and 13.8 µM (active).

On to `NS(=O)(=O)c1cc2c(cc1Cl)NCNS2(=O)=O`, for which the Potency entry is “inactive”.

Take `CCN(CC)C(=O)c1cccc(C)c1`: the Potency entry is “inactive”.

`CN(C)CCOC(C)(c1ccccc1)c1ccccn1` (stereo not drawn): the Potency entry was “inactive”.

For a further experiment, the target named is Cytochrome P450 1A2 (Homo sapiens) (UniProt P05177). Kind of experiment: Cytochrome P450 Family 1 Subfamily A Member 2 (CYP1A2) small molecule antagonists: luciferase reporter qHTS assay (AID 1671199). The note with it: P450-Glo CYP1A2 enzyme, luciferin luminescence, 1 h; series mostly up to 115 µM. A digest of the protocol:
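Inhibition of CYP1A2 conversion of proluciferin to luciferin, detected by luminescence. Reaction run 1 h at room temperature with NADPH regeneration after brief compound preincubation.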
Consider `CN1CCC[C@H]1c1cccnc1`, for which the Potency entry was “inactive”.

On to `C1=CC2C3C=CC(C3)C2C1` (stereo not drawn), for which the Potency was 57 µM (active).

As to `CCCCCCCC(=O)OCC(COC(=O)CCCCCCC)OC(=O)CCCCCCC`, the Potency entry is “inactive”.

With `CC1(C)O[C@@H]2C[C@H]3[C@@H]4CCC5=CC(=O)C=C[C@]5(C)[C@@]4(F)[C@@H](O)C[C@]3(C)[C@]2(C(=O)CO)O1`, the Potency result is “inactive”.

Consider `COc1ccc2c(c1)c(CC(=O)O)c(C)n2C(=O)c1ccc(Cl)cc1`, for which the Potency result was “inactive”.

Consider `CC1(C)S[C@@H]2[C@H](NC(=O)[C@H](N)c3ccccc3)C(=O)N2[C@H]1C(=O)O`, for which the Potency entry is “inactive”.

For `CN(C)CCOC(C)(c1ccccc1)c1ccccn1` (stereo not drawn), the Potency result is “inactive”.

Take `C=CCc1ccc(O)c(OC)c1`: the Potency was 31.5 µM (active) and 39.9 µM (active).

The target in the next experiment is Voltage-gated inwardly rectifying potassium channel KCNH2 (Homo sapiens) (UniProt Q12809). Kind of experiment: Human Ether-a-go-go-Related Gene (hERG) channel small molecule antagonists: fluorescence cell-based qHTS assay (AID 1671200). The note with it: hERG-U2OS cells, FluxOR thallium flux fluorescence; series mostly up to 76.8 µM. A digest of the protocol:
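Fluorescence at 540 nm emission (480 nm excitation) was recorded kinetically for 2 min at 1-second intervals once the thallium-containing stimulus reached cells previously loaded with FluxOR II dye.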
In general terms: Block of hERG is tested as a sign of cardiac risk.
In the case of `CC(O)(P(=O)(O)O)P(=O)(O)O`, the Potency result is “inactive”.

Consider `CCOc1ccc(NC(C)=O)cc1`, for which the Potency result is “inactive”.

Regarding `COc1cccc(O)c1O`, the Potency entry was “inactive”.

Turning to `O=C1NS(=O)(=O)c2ccccc21`, the Potency result was “inactive”.

With `CN1CCC[C@H]1c1cccnc1`, the Potency entry is “inactive”.

For the compound `CNNCc1ccc(C(=O)NC(C)C)cc1`, the Potency result is “inactive”.

On to `Oc1ccccc1`, for which the Potency result was “inactive”.

As to `CC(C)NCC(O)c1ccc(O)c(O)c1` (stereo not drawn), the Potency result was “inactive”.

For the compound `C1=CC2C3C=CC(C3)C2C1` (stereo not drawn), the Potency entry was “inactive”.

As for `CC(=O)CC(c1ccccc1)c1c(O)c2ccccc2oc1=O` (stereo not drawn), the Potency result is “inactive”.

As to `CCCCCCCC(=O)OCC(COC(=O)CCCCCCC)OC(=O)CCCCCCC`, the Potency result is “inactive”.

As for `CCCC[P+](CCCC)(CCCC)CCCC`, the Potency was 21.8 µM (active) and 22.3 µM (active) and 12.3 µM (active).

`C=C1CC[C@H](O)C/C1=C\C=C1/CCC[C@]2(C)[C@@H]([C@H](C)CCCC(C)C)CC[C@@H]12`: the Potency result is “inactive”.

As for `CC1(C)O[C@@H]2C[C@H]3[C@@H]4CCC5=CC(=O)C=C[C@]5(C)[C@@]4(F)[C@@H](O)C[C@]3(C)[C@]2(C(=O)CO)O1`, the Potency entry was “inactive”.

As for `Cn1c(=O)c2c(ncn2C)n(C)c1=O`, the Potency result is “inactive”.

Take `COc1ccc2c(c1)c(CC(=O)O)c(C)n2C(=O)c1ccc(Cl)cc1`: the Potency entry was “inactive”.

With `NS(=O)(=O)c1cc2c(cc1Cl)NCNS2(=O)=O`, the Potency result was “inactive”.

`CCCCNC(=O)NS(=O)(=O)c1ccc(C)cc1`: the Potency entry is “inactive”.

With `CCN(CC)C(=O)c1cccc(C)c1`, the Potency entry was “inactive”.

For the compound `C/C=C/C=C/C(=O)O`, the Potency entry is “inactive”.

In the case of `CN(C)CCOC(C)(c1ccccc1)c1ccccn1` (stereo not drawn), the Potency entry was “inactive”.

Turning to `O=C1NC(=O)C(c2ccccc2)(c2ccccc2)N1`, the Potency entry was “inactive”.

In the case of `CCCCC1(COC(=O)CCC(=O)O)C(=O)N(c2ccccc2)N(c2ccccc2)C1=O`, the Potency entry is “inactive”.

`Cc1ccc(S(=O)(=O)O)cc1`: the Potency result is “inactive”.

As for `C=CCc1ccc(O)c(OC)c1`, the Potency entry was “inactive”.

The target in another experiment is Cytochrome P450 3A4 (Homo sapiens) (UniProt P08684). Kind of experiment: Cytochrome P450 Family 3 Subfamily A Member 4 (CYP3A4) small molecule antagonists: luciferase reporter qHTS assay (AID 1671201). The settings on record: P450-Glo CYP3A4 enzyme, luciferin luminescence, 1 h; series mostly up to 115 µM. A digest of the protocol: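 qHTS, 1536-well. CYP3A4 + proluciferin substrate, cpd 10 min RT → NADPH regen 1 h RT → detection reagent 20 min → luminescence (RLU). Ketoconazole positive control.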
Sequence of Cytochrome P450 3A4 (Homo sapiens) (P08684 whole entry, looked up): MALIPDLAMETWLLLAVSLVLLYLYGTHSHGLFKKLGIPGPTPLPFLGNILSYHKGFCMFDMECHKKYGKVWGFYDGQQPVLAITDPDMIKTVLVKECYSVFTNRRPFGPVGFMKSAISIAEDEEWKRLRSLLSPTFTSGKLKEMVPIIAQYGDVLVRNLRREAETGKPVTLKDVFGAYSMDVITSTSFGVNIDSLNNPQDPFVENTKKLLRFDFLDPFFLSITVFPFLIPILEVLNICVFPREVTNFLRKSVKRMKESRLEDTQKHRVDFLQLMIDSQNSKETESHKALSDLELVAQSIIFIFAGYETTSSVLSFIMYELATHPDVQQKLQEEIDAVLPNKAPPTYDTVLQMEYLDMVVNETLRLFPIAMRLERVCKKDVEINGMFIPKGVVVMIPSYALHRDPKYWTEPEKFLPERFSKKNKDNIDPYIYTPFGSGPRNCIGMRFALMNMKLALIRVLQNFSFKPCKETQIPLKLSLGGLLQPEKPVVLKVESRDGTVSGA
In general terms: Reporter assays use an easily measured gene product as a stand-in for the process of interest.
As for `CC(O)(P(=O)(O)O)P(=O)(O)O`, the Potency entry is “inactive”.

With `CCOc1ccc(NC(C)=O)cc1`, the Potency result was “inactive”.

With `COc1cccc(O)c1O`, the Potency result was “inactive”.

On to `C1=CC2C3C=CC(C3)C2C1` (stereo not drawn), for which the Potency entry is “inactive”.

`COc1ccc(OC(F)(F)F)cc1CN[C@H]1CCCN[C@H]1c1ccccc1`: the Potency is 1.78 µM (active).

For the compound `CCCCCCCC(=O)OCC(COC(=O)CCCCCCC)OC(=O)CCCCCCC`, the Potency entry was “inactive”.

Consider `COc1ccc2c(c1)c(CC(=O)O)c(C)n2C(=O)c1ccc(Cl)cc1`, for which the Potency entry was “inactive”.

As for `NS(=O)(=O)c1cc2c(cc1Cl)NCNS2(=O)=O`, the Potency result is “inactive”.

With `CC1(C)S[C@@H]2[C@H](NC(=O)[C@H](N)c3ccccc3)C(=O)N2[C@H]1C(=O)O`, the Potency result is “inactive”.

As to `CN(C)CCOC(C)(c1ccccc1)c1ccccn1` (stereo not drawn), the Potency entry is “inactive”.

Turning to `C=CCc1ccc(O)c(OC)c1`, the Potency result was “inactive”.

Source of the values: PubChem BioAssay (Tox21).
